Inconclusive results are not listed. Values without a mark were called inactive. Activity calls are given as the source filed them. Calls come from the whole dose curve.
target: Neuropeptide S receptor (Homo sapiens) (UniProt Q6W5P4); experiment: Confirmation Concentration-Response Assay for Antagonists of the Neuropeptide S Receptor: cAMP Signal Transduction, SAR for Probe; conditions: CHO-NPSR cells, cAMP TR-FRET, antagonist mode; series mostly up to 47.8 µM; activity change, negative = inhibition: at the top concentration
Description: NIH Chemical Genomics Center [NCGC] NIH Molecular Libraries Probe Production centers Network [MLPCN] MLPCN Grant: X01-DA026210-01 Assay Submitter (PI): Heilig, Markus Alexander NCGC Assay Overview: Neuropeptide S receptor (NPSR), previously known as GPR154, is a recently de-orphanized G protein coupled receptor. Its endogenous ligand is the 20 amino acids peptide Neuropeptide S (NPS). […] NPS and its receptor are found in various tissues. Specifically they are highly expressed in brain areas that have been implicated in modulation of arousal, stress and anxiety. Central administration of NPS in mice produces an unusual profile of activity by inducing wakefulness and arousal, while at the same time suppressing anxiety. Therefore, NPSR may represent a novel drug target for the treatment of sleep and anxiety disorders. To identify NPSR antagonists, we developed a cell-based cAMP assay. NPS can stimulate the production of cAMP in Chinese hamster ovary cells stably expressing NPS receptor. This change in intracellular cAMP level can be detected by a homogeneous LANCE cAMP assay based on the TR-FRET (time resolved fluorescence resonance energy transfer) between a europium-labeled cAMP tracer complex and a cAMP-specific antibody labeled with Alexa Fluor 647. The europium-labeled cAMP tracer complex is formed by the tight interaction between Biotin-cAMP (b-cAMP) and streptavidin labeled with Europium-W8044 chelate (Eu-SA). Light pulse at 320 nm excites the europium of the cAMP tracer and the energy emitted is transferred to the Alexa molecule bound to the cAMP antibody, generating a TR-FRET signal at 665 nm. Residual energy from the europium will produce a light at 620 nm. The native unlabeled cAMP from cell lysates competes with the europium-cAMP tracer for antibody binding and reversely reduces the emission signal of Alexa by interrupting FRET between the two labeled molecules. Both emission signals from the FRET donor (620 nm) and the acceptor (665 nm) can be detected by a plate reader in the TRF mode. Expression of result in fluorescence ratio (665 nm/620 nm) helps to normalize differences due to cell density and reagent dispensing. This assay was successfully optimized to a 1536-well plate format. Select compounds from the primary screen (AID 1461) were chosen for confirmation based on potency, efficacy, SAR, and activity across other assays in PubChem and at NCGC. Other compounds are analogs of active compounds from the primary screen.
NCGC Assay Protocol Summary: A Chinese hamster ovary (CHO) cell line stably expressing the NPS receptor (CHO-NPSR) was obtained from Dr. Heilig lab at NIAAA and maintained in F-12 Kaighn's media (Invitrogen, Carlsbad, CA, 21127) supplemented with 10 % FBS, 100 units/ml penicillin, 100 ug/ml streptomycin and 250 ug/ml geneticin at 37C, 5% CO2 in a humidified atmosphere. Before the assay, aliquots of cells were frozen and stored at -135C. The assay was performed in 1536-well format. Data are reported for both the ratio of the two emission wavelengths, and also for the component 'donor' channel, Em2=620. […] IC50 values were determined from concentration-response data modeled with the standard Hill equation. NPS 1536-well assay protocol: (1) Fresh or frozen CHO-NPSR cells were suspended in F-12 Kaighn's media supplemented with 10 % FBS, 100 units/ml penicillin and 100 ug/ml streptomycin. Cells were plated at 4 ul/well (1200 cells) to white, tissue culture treated 1536-well plates, and then cultured at 37C, 5 % CO2 for 16 to 30 hours. (2) Add 23 nl/well of compound in DMSO solution. The final titration for each compound was between 0.6 nM and 46 uM. (3) Add 1 ul of stimulation reagent (1X HBSS buffer, 5 mM HEPES, 0.1% BSA, 500 uM RO-201724 (Sigma-Aldrich, B8279), 1.5% Alexa 647-labeled anti-cAMP antibody (from Perkin Elmer), 100 nM NPS) (4) Incubation at 37C, 5 % CO2 for 60 min. (5) Add 1 ul/well detection reagent. […]

Chain of Neuropeptide S receptor (Homo sapiens) (Q6W5P4 whole entry, looked up): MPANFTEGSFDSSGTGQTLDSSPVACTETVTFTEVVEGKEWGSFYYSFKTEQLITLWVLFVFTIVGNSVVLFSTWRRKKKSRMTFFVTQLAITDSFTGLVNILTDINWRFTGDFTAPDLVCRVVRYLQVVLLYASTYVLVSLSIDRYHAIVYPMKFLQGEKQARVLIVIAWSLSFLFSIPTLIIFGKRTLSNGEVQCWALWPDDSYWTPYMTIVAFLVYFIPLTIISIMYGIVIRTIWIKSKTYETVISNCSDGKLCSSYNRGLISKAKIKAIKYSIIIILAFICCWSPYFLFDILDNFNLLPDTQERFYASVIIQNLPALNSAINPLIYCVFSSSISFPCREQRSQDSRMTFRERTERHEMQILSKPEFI

Row | Compound | Potency | activity change, negative = inhibition [%]
1 | COc1cccc(C2c3c(ncn(-c4ccccn4)c3=N)Oc3ccc4ccccc4c32)c1 (stereo not given) | 30.7 µM (active) | 
2 | COc1cccc(C2c3c(ncn(-c4cccc(C#N)c4)c3=N)Oc3ccc4ccccc4c32)c1 (stereo not given) | 19.4 µM (active) | 
3 | COc1ccc(C2c3c(ncn(Cc4ccccc4)c3=N)Oc3ccc4ccccc4c32)cc1OC (stereo not given) | 19.4 µM (active) | 
4 | O=P(c1ccccc1)(c1ccccc1)c1cnc2ccccn12 |  | -17.1
5 | COc1ccc(C2c3c(nc(CCCc4ccccc4)[nH]c3=O)Oc3ccc4ccccc4c32)cc1OC (stereo not given) |  | -18.2
6 | COc1cccc(C2c3c(ncn(-c4ccccc4Cl)c3=N)Oc3ccc4ccccc4c32)c1 (stereo not given) | 12.2 µM (active) | 
7 | COc1cccc(C2c3c(ncn(-c4ccc(Br)cc4)c3=N)Oc3ccc4ccccc4c32)c1 (stereo not given) | 15.4 µM (active) | 
8 | COc1ccc(C2c3c(n(Cc4ccccc4)cnc3=N)Oc3ccc4ccccc4c32)cc1OC (stereo not given) | 48.7 µM (active) | 
9 | Cc1nc2ccccn2c1P(=O)(c1ccccc1)c1ccccc1 |  | -20.8
10 | O=C(NCc1ccccc1)n1cc(P(=S)(c2ccccc2)c2ccccc2)c2ccccc21 |  | -17.7
11 | COc1ccc(C2c3c(nc(Cc4ccccc4)[nH]c3=O)Oc3ccc4ccccc4c32)cc1OC (stereo not given) |  | -20.3
12 | COc1cccc(C2c3c(ncn(-c4ccccc4Br)c3=N)Oc3ccc4ccccc4c32)c1 (stereo not given) | 12.2 µM (active) | 
13 | Cc1c(P(=S)(c2ccccc2)c2ccccc2)c2ccccc2n1Cc1ccccc1 |  | -21.2
14 | OC(c1ccccc1)(c1ccccc1)c1cnc2ccccn12 |  | -18.7
15 | COc1cccc(C2c3c(ncn(-c4cccc(OC)c4)c3=N)Oc3ccc4ccccc4c32)c1 (stereo not given) | 9.72 µM (active) | 
16 | Cc1c(P(=S)(c2ccccc2)c2ccccc2)c2ccccc2n1CCc1ccccc1 |  | -9.1
17 | COc1ccc(C2c3c(n(CCCc4ccccc4)cnc3=N)Oc3ccc4ccccc4c32)cc1OC (stereo not given) | 24.4 µM (active) | 
18 | COc1ccc(C2c3c(ncn(CCc4ccccc4)c3=N)Oc3ccc4ccccc4c32)cc1OC (stereo not given) | 24.4 µM (active) | 
19 | COc1cccc(C2c3c(ncn(-c4cccc(Cl)c4)c3=N)Oc3ccc4ccccc4c32)c1 (stereo not given) | 15.4 µM (active) | 
20 | COc1ccc(C2c3ccccc3Oc3ncn(CCN4CCOCC4)c(=N)c32)cc1OC (stereo not given) | 6.14 µM (active) | 

Row | Compound | Potency | activity change, negative = inhibition [%]
21 | Cc1c(P(=S)(c2ccccc2)c2ccccc2)c2ccccc2n1C(=O)Cc1ccccc1 |  | -16.5
22 | COc1cccc(C2c3c(ncn(-c4ccc(-c5ccccc5)cc4)c3=N)Oc3ccc4ccccc4c32)c1 (stereo not given) |  | -18.1
23 | COc1cccc(C2c3c(ncn(-c4ccccc4SC)c3=N)Oc3ccc4ccccc4c32)c1 (stereo not given) | 7.72 µM (active) | 
24 | COc1ccc(C2c3ccc4ccccc4c3Oc3ncn(CCN4CCOCC4)c(=N)c32)cc1OC (stereo not given) | 48.7 µM (active) | 
25 | COc1cccc(C2c3c(ncn(-c4cccc(C)c4)c3=N)Oc3ccc4ccccc4c32)c1 (stereo not given) | 12.2 µM (active) | 
26 | COc1ccc(C2c3c(nc(CCc4ccccc4)[nH]c3=O)Oc3ccc4ccccc4c32)cc1OC (stereo not given) |  | -11.2
27 | O=C1OC(c2ccccc2)(c2ccccc2)N2CCN(C(=O)NCc3ccc(F)cc3)CC12 (stereo not given) | 1.94 µM (active) | 
28 | CCC(C)(CCN1CCOCC1)N(Cc1cc2ccccc2n(C)c1=O)C(=O)C1CCCCC1 (stereo not given) | 0.308 µM (active) | 
29 | Cc1c(P(=S)(c2ccccc2)c2ccccc2)[n+]2ccccc2n1CC(=O)c1ccccc1 | 4.45 µM (active) | 
30 | COc1cccc(C2c3c(ncn(-c4ccccc4C)c3=N)Oc3ccc4ccccc4c32)c1 (stereo not given) | 9.72 µM (active) | 
31 | COc1ccc2c(c1)Oc1ncn(CCN3CCOCC3)c(=N)c1C2c1ccc(OC)c(OC)c1 (stereo not given) | 19.4 µM (active) | 
32 | COc1ccc(C2C3=C(N=CN(CCN4CCOCC4)C3N)Oc3ccccc32)cc1OC (stereo not given) |  | -10.3
33 | COc1cccc(C2c3c(ncn(-c4ccc(C)cc4)c3=N)Oc3ccc4ccccc4c32)c1 (stereo not given) | 12.2 µM (active) | 
34 | COc1cccc(C2c3c(ncn(-c4cccnc4)c3=N)Oc3ccc4ccccc4c32)c1 (stereo not given) | 12.2 µM (active) | 
35 | COc1ccc(C2c3c(N)nc(CCc4ccccc4)nc3Oc3ccc4ccccc4c32)cc1OC (stereo not given) | 48.7 µM (active) | 
36 | COc1cccc(C2c3c(ncn(-c4ccccc4-c4ccccc4)c3=N)Oc3ccc4ccccc4c32)c1 (stereo not given) | 38.7 µM (active) | 
37 | CCOC(=O)c1ccc(-n2cnc3c(c2=N)C(c2cccc(OC)c2)c2c(ccc4ccccc24)O3)cc1 (stereo not given) | 15.4 µM (active) | 
38 | COc1cccc(C2c3c(ncn(-c4ccc(C#N)cc4)c3=N)Oc3ccc4ccccc4c32)c1 (stereo not given) | 15.4 µM (active) | 
39 | Cc1c(C(O)(c2ccccc2)c2ccccc2)[n+]2ccccc2n1C |  | -2.91
40 | Cn1cc(P(=O)(c2ccccc2)c2ccccc2)c2ccccc21 |  | -17.1

— PubChem BioAssay AID2568 (National Center for Advancing Translational Sciences (NCATS), 2010)
